Reference: PubChem BioAssay AID489025 (Southern Research Specialized Biocontainment Screening …, 2010)
The campaign covered roughly 2,300 compounds. About 790 (34%) were called active. Some of the results follow. Potency and affinity values are given separately. Values without a mark were called inactive. No rule for the calls is given here.

Assay: THP-1 cell cytotoxicity, dose response, cytotoxicity control for non-replicating M. tuberculosis project (AID 489025)
Conditions: THP-1 cell viability; series mostly up to 40 µM; viability: at the top concentration

| Compound | viability [%] |
| --- | --- |
| Nc1ccc2c(c1)oc1ccccc12 | 101 |
| COc1ccc(N2CCN(CC(=O)NC(=O)NC(C)(C)C)CC2)cc1 | 96.5 |
| Cc1cc(C)n(C(=O)c2ccc([N+](=O)[O-])cc2[N+](=O)[O-])n1 | 96 |
| O=C(c1ccc([N+](=O)[O-])cc1[N+](=O)[O-])N1CCc2ccccc21 | 103 |
| CCC1(O)CC(c2ccccc2)=NN1C(=O)c1ccccc1F (stereo not drawn) | 102 |
| CCOC(=O)C(C)(C)n1nnc(-c2ccc([N+](=O)[O-])cc2)n1 | 116 |
| CCOC(=O)C1CCN(C(=O)COc2cc(C)c(Br)c(C)c2)CC1 | 110 |
| O=C(COc1ccccc1)Nc1ccc(Cl)cn1 | 83.5 |
| FC(F)c1nnc2ccc(Cl)nn12 | 72.5 |
| O=Cc1coc2ccc3ccccc3c2c1=O | 81.1 |
| COC(=O)COc1cccc(NC(=O)c2cccc(C)c2)c1 | 77.6 |
| COc1ccc(-c2noc(CCC(=O)Nc3cccc(C)c3)n2)cc1 | 113 |
| CCOC(=O)COc1ccc(C(=O)c2ccccc2)c(O)c1 | 109 |
| CC(C)c1cc(C(=O)N/N=C/C=C/c2ccccc2)n[nH]1 | 75.9 |
| COc1ccc(S(=O)(=O)NCc2ccc3c(c2)cc(C)n3C)cc1 | 95.4 |
| Cc1nnc(N/N=C/c2cccc(OCc3ccc(Cl)c(Cl)c3)c2)n1N | 79.3 |
| O=C(OCc1nc2ccccc2s1)c1ccc(Br)o1 | 115 |

| Compound | viability [%] |
| --- | --- |
| CCOC(=O)CCCNC(=O)COC(=O)c1cc(Br)c(Br)s1 | 105 |
| O=C(N/N=C/C(Br)=C/c1ccccc1)c1cnccn1 | 95.2 |
| CCOc1ccc(-c2ccc(C=O)o2)c([N+](=O)[O-])c1 | 70.5 |
| C/C(CC(=O)Nc1ccc(N(C)C)cc1)=N\NC(=O)c1ccncc1 | 107 |
| Cc1cc(Cl)ccc1OC(C)C(=O)Nc1ccc([N+](=O)[O-])cn1 (stereo not drawn) | 79.7 |
| Cc1ccc(C)c(NC(=O)c2cc([N+](=O)[O-])cc([N+](=O)[O-])c2)c1 | 107 |
| O=C1CC(=O)CC(c2ccccc2)C1 | 106 |
| O=C1CC(N2CCC(c3nc4ccccc4o3)CC2)C(=O)N1 (stereo not drawn) | 99.5 |
| COc1cccc(OCC(=O)NNC(=O)c2cccs2)c1 | 102 |
| O=[N+]([O-])c1ccc(N2CCN(Cc3ccc([N+](=O)[O-])o3)CC2)cc1 | 89.6 |
| O=C(NNC(=O)c1cccs1)c1ccc(Br)o1 | 95.2 |
| O=[N+]([O-])c1ccc(CN2CCN(c3ccc(F)cc3)CC2)o1 | 106 |
| O=C(c1cccs1)N1CCN(c2ccc(Cl)cc2)CC1 | 85 |
| O=[N+]([O-])c1ccc(CN2CCN(c3ccccc3)CC2)o1 | 126 |
| CCOC(=O)NC(=O)COC(=O)CCCSc1nc2ccccc2s1 | 119 |
| O=C(Cc1ccc(F)cc1)Nc1ccc(Cl)cn1 | 92.7 |
